This note sets out measurements from PubChem BioAssay.

The subject of assay [1] is Human papillomavirus type 1a protein E7 (residues 44-93). Nature of the assay: small molecules binding HPV E7 44-93 – biochemical, small-molecule microarray, residues 44-93, 635 nm fluorescence, primary screen (AID 1108).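 Further: E7 fragment applied at 1 µg/mL in TBST for 1 h at 4 C; score combines spot fluorescence with its signal to noise ratio.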 The conditions noted are these: fluorescence 635 nm, higher = more signal.
The nature of assay [2]: hepatitis C replication reporter changes, two-sided – Huh7 cells, luciferase reporter, HCV replication inhibitor project, primary screen (AID 1109).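 Further: huh7 hepatoma cells harbouring a luciferase neomycin HCV replicon reporter; luciferase luminescence as measure of HCV replicon replication; test concentration not given here.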 Particulars: Huh7 HCV replicon luciferase reporter, 48 h; higher = more signal. A general note: A reporter such as luciferase makes a cellular process visible.
Assay [3] addresses Left-right determination factor 2 (Homo sapiens) (UniProt O00292). Put plainly: small molecules binding LEFTY2 protein – biochemical, small-molecule microarray, 635 nm fluorescence scan, primary screen (AID 1110). The conditions noted are these: higher = more signal.
The target of assay [4] is Calmodulin-1 (Homo sapiens) (UniProt P0DP23). Put plainly: small molecules binding calmodulin-1 with EGTA – biochemical, small-molecule microarray, Cy5-labelled CALM1, profiling panel (AID 1111).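 Further: labelled calmodulin applied in Tris saline Tween buffer holding calcium plus EGTA and DTT.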 Particulars: Cy5-CALM1 binding fluorescence, higher = more signal.
The target is the same in assay [5]. Put plainly: small molecules binding Ca-loaded calmodulin-1 – biochemical, small-molecule microarray, Cy5-labelled CALM1, plus calcium, artefact control for SMM control-protein annotation, profiling panel (AID 1112).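 Further: score merges spot fluorescence with signal to noise from triplicate slides.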 Particulars: Cy5-CALM1 binding fluorescence, higher = more signal.
Assay [6] is described as follows: probe aWnt5a binding to arrayed compounds – biochemical, biotinylated probe, 635/667 nm fluorescence, primary screen (AID 1113).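 Further: score merges 667 nm fluorescence intensity with signal-to-noise per printed feature.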 Particulars: small-molecule microarray, higher = more signal.
The nature of assay [7]: probe aShh binding to arrayed compounds – biochemical, biotinylated probe, 635/667 nm fluorescence, primary screen (AID 1114).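 Further: probe is biotin-labelled aShh protein from a stem cell growth factor screen; measures binding of labelled protein to compounds printed on the slide; score merges feature fluorescence at 667 nm with signal-to-noise.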 The conditions noted are these: small-molecule microarray, higher = more signal.
A short description of assay [8]: probe aNog binding to arrayed compounds – biochemical, biotinylated probe, 635/667 nm fluorescence, primary screen (AID 1115).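 Further: probe is biotinylated aNog protein used at 0.15 µg/mL for 1 h at 4 C; z-score combines 667 nm fluorescence of each spot with its signal to noise.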 Particulars: small-molecule microarray, higher = more signal.
Assay [9] concerns the target Torsin-1A-interacting protein 1 (Homo sapiens) (UniProt Q5JTV8). Nature of the assay: compound microarray binding of lysate hLAP1 – cell lysate, small-molecule microarray, COS7 lysate, 635/667 nm fluorescence, primary screen (AID 1116). Particulars: 635 nm fluorescence, higher = more signal.
For assay [10], the target named is Alpha-bungarotoxin (Bungarus multicinctus) (UniProt P60615). Nature of the assay: compounds binding labelled alpha-BTX control protein – biochemical, small-molecule microarray, Alexa647 label, 635/667 nm fluorescence, artefact control for SMM control protein annotation, profiling panel (AID 1117). The conditions noted are these: alpha-BTX-A647 binding fluorescence, higher = more signal.
Sequence of Alpha-bungarotoxin (Bungarus multicinctus) (P60615 whole entry, looked up): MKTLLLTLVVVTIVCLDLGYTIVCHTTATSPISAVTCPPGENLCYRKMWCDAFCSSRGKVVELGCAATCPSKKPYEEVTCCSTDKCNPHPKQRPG

Sequence of Left-right determination factor 2 (Homo sapiens) (O00292 whole entry, looked up): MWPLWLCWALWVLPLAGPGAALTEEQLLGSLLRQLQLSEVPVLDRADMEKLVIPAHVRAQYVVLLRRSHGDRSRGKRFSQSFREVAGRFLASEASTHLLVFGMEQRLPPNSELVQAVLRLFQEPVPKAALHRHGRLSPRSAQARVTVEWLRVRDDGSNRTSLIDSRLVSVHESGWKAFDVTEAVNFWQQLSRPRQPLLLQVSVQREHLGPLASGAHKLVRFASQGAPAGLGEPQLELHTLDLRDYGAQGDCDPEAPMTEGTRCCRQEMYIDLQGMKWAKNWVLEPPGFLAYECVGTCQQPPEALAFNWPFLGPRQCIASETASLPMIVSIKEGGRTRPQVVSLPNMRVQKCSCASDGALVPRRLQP
Sequence of Torsin-1A-interacting protein 1 (Homo sapiens) (Q5JTV8 whole entry, looked up): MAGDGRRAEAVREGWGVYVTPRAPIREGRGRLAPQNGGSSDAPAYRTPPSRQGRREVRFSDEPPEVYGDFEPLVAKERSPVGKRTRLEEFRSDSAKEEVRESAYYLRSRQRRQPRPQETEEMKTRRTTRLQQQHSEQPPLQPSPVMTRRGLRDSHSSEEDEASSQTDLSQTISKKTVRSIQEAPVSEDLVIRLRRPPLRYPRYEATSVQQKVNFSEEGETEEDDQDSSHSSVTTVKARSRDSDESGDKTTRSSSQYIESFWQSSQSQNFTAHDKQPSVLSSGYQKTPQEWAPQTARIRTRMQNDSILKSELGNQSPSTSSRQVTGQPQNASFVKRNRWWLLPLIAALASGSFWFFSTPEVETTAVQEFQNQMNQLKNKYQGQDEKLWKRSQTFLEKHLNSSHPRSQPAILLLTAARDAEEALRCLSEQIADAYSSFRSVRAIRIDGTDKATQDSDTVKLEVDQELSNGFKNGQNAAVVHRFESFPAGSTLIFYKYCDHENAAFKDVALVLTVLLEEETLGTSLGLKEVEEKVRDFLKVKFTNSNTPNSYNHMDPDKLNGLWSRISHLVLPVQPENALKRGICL

Turning to `CCOC(=O)c1ccc(NC(=O)O[C@H]2[C@H](OC(=O)Nc3ccc4c(c3)OCO4)[C@H](OC(=O)Nc3ccc4c(c3)OCO4)[C@@H](OC)O[C@@H]2CO)cc1`, the composite z-score in assay [1] was 1.03; in [3], 0.803; in [4], 1.41; in assay [5] it was -0.179; in assay [6], 0.0771; in [7], 0.369. Further, the composite z-score in assay [8] came out at 0.252; in [9] it was 0.645; in assay [10], 1.22. The same compound gave a z-score in [2] of 0.295.

Consider `COc1cc(CO)cc(I)c1O[C@H]1C=C(C(=O)NCCO)C[C@@H](NCc2ccc(F)cc2)[C@@H]1O`, for which the composite z-score was -1.08 in assay [1]; 0.275 in assay [3]; 0.433 in assay [4]; -0.918 in assay [5]; -0.202 in assay [6]; 0.0684 in [7]. The composite z-score in [8] was -0.506; in [9] it was 0.0217; in assay [10], 0.2. Also, in assay [2], the z-score is -4.07.

For the compound `[N-]=[N+]=Nc1ccccc1[C@H]1OC(c2ccc(OCCCO)cc2)=N[C@@]1(CCS(=O)(=O)c1ccccc1)C(=O)NCCN1CCOCC1`, the composite z-score in assay [1] is 1.4; in assay [3] it was -0.354; in assay [4] it was 0.757; in assay [5] it was -0.368; in [6], 0.0246; in assay [7] it was 0.315. For the same compound, the composite z-score is 1.03 in assay [8], 0.936 in [9] and 0.755 in assay [10]. The z-score in assay [2] came to 0.517.

With `CC(C)C[C@@H]1NC(=O)[C@@H]2C[C@H](C(=O)NCCCCCN)[C@H](c3ccc(O)cc3)N2C1=O`, the composite z-score is 1.36 in assay [1]; 1.46 in assay [3]; 1.17 in [4]; 0.953 in [5]; -0.0194 in [6]; 0.108 in assay [7]. For the same compound, the figures for the composite z-score in [8], in [9] and in assay [10] were -0.651, 1.19 and 1.2, respectively. Further, in assay [2], the z-score is -0.196.

As for `NC(=O)NCC#Cc1ccc2c(c1)[C@]1(C(=O)N2)[C@H](C(=O)O)[C@H]2C(=O)O[C@H](c3ccccc3)[C@H](c3ccccc3)N2[C@@H]1c1ccc(OCCO)cc1`, the composite z-score was 1.05 in assay [1]; -0.288 in [3]; 0.382 in assay [4]; 0.117 in assay [5]; 0.0077 in [6]; 0.13 in assay [7]. Besides, the composite z-score in assay [8] was -0.265; in [9] it was 0.324; in assay [10], 2.01. In addition, the z-score in [2] is -0.327.

`COc1ccc(CCNC(=O)[C@@H]2c3ccccc3C(=O)N(Cc3cc(C(F)(F)F)cc(C(F)(F)F)c3)[C@H]2c2ccc(CO)cc2)cc1`: the composite z-score in assay [1] is 0.867; in assay [3] it was -0.31; in assay [4] it was 0.0713; in assay [5] it was -0.935; in assay [6] it was -0.141; in assay [7], -0.147. The composite z-score is -0.273 in assay [8], 0.338 in assay [9] and 0.795 in assay [10]. In [2], this compound displayed a z-score of -1.06.

Take `C[C@@H]1NC(=O)[C@@]23C(=O)N[C@@H](Cc4ccccc4)C2[C@H](C)[C@@]2(C)O[C@H]2C3/C=C/C/C=C\CNC(=O)[C@@H]2CCCN2C1=O` (stereo not given in full): the composite z-score in assay [1] was -0.496; in assay [3], -0.301; in assay [4], -0.535; in assay [5] it was -0.556; in assay [6], -0.196; in assay [7], -0.0553. In addition, the results for the composite z-score in assay [8], in assay [9] and in [10] were -0.122, -0.313 and -0.123, respectively. In [2], this compound returned a z-score of 0.606.

On to `CC(=O)NCCCC[C@@H]1NC(=O)[C@H]2C[C@@H](C(=O)NCCCC[N+](C)(C)C)[C@@H](c3cccc(OCCO)c3)N2C1=O`, for which the composite z-score in assay [1] was -0.194; in [3], 1.47; in assay [4], -2.42; in [5], -1.62; in assay [6] it was 0.027; in assay [7], 0.0121. Besides, the results for the composite z-score in assay [8], in [9] and in [10] were -0.122, 1.04 and 0.604, respectively. In addition, the z-score in assay [2] is -1.08.

With `COC(=O)[C@@]1(Cc2ccc(OC)cc2)[C@H]2c3cc(C(=O)N(C)C)n(Cc4ccc(Cl)c(C(F)(F)F)c4)c3C[C@H]2CN1C(=O)c1ccccc1`, the composite z-score in assay [1] was 1.39; in assay [3], -0.566; in [4] it was 1.41; in assay [5], 1.12; in assay [6] it was 0.235; in assay [7], 1.19. For the same compound, the composite z-score in assay [8] stood at 2.18; in [9], 0.535; in assay [10], 0.99. In addition, the z-score in assay [2] is -2.

For `CCOC(=O)C1=C[C@@H](c2ccccc2)N(S(=O)(=O)c2ccc(C)cc2)[C@H]1c1ccccc1Cl`, the composite z-score in assay [1] is 1.32; in assay [3], 0.553; in assay [4] it was 1.06; in assay [5], -0.651; in assay [6] it was -0.0161; in [7], 0.0121. For the same compound, the composite z-score in [8] was -0.0784; in assay [9], 0.731; in [10], 1.04. In [2], this compound registered a z-score of -1.55.

With `COC(=O)c1nc2oc1CC[C@@H](CO)NC(=O)N(C)Cc1cnnn1C[C@H](Cc1ccccc1)NC2=O`, the composite z-score in assay [1] was -0.367; in assay [3] it was -1.07; in assay [4], -0.677; in assay [5] it was -0.319; in assay [6] it was -0.159; in [7], -0.0035. For the same compound, the composite z-score in [8] was -0.321; in [9], 0.122; in assay [10], 1.25. This compound also registered a z-score in [2] of -0.421.

Consider `COC(=O)c1ccc([C@H](NC(=O)c2ccco2)[C@]2(C)C[C@H]2C2CCCCC2)cc1`, for which the composite z-score is -0.0855 in assay [1]; -1.6 in assay [3]; 1.51 in assay [4]; 1.39 in [5]; -0.096 in assay [6]; 0.142 in assay [7]. For the same compound, the figures for the composite z-score in [8], in assay [9] and in [10] were 1.46, -0.101 and 0.351, respectively. The compound further returned a z-score in [2] of -0.978.

Turning to `COc1ccc([Si](C)(C)[C@@H]2[C@@H](CC(=O)N(CCO)Cc3ccccc3)O[C@]3(C(=O)N(Cc4cccc(N5CCOC5=O)c4)c4ccccc43)[C@H]2C)cc1`, the composite z-score in assay [1] was -0.139; in assay [3] it was 0.538; in assay [4], -0.561; in assay [5], -0.44; in assay [6] it was -0.173; in assay [7], -0.0011. Also, the composite z-score is -0.237 in assay [8], 0.861 in assay [9] and 1.2 in assay [10]. In assay [2], this compound returned a z-score of -3.7.

For `C=CCC(OC(C)=O)[C@@H]1[C@@H](N(Cc2cccc3ccccc23)C(=O)Cc2ccc(OC)cc2)c2cc(OCCCO)ccc2N1C(=O)c1ccc2ccccc2n1` (stereo not given in full), the composite z-score in assay [1] is 0.26; in assay [3] it was 0.172; in assay [4], 0.0729; in [5] it was 0.259; in [6] it was 0.0132; in [7], -0.17. In addition, the results for the composite z-score in assay [8], in [9] and in [10] were -0.456, 0.307 and 0.472, respectively. In assay [2], this compound yielded a z-score of -0.043.

Regarding `NCCCCCNC(=O)[C@@H]1C[C@@H]2C(=O)NCC(=O)N2[C@@H]1c1cccc(OCCO)c1`, the composite z-score in assay [1] was 1.2; in [3], 0.79; in assay [4] it was 0.885; in assay [5] it was 0.433; in [6], -0.0202; in assay [7] it was 0.412. The composite z-score was found to be 0.217 in assay [8], 0.513 in assay [9] and 1.01 in assay [10]. The compound further came in with a z-score in assay [2] of -0.878.
